Measurements from ChEMBL document CHEMBL3988442, “University of Dundee, Small-Polar-MMV Screening Library” (2021).
In all, about 48,000 compounds went through this assay and about 13,000 (27%) showed an effect of 50% or more. The list shows a part of the results.

Tested on: Wolbachia pipientis
Assay: Anti-Wolbachia Cell-Based Screen
Assay type: functional
Parameters: scale not given: in the data most compounds retested in dose-response had high values
Conditions: 5 µM

| Structure (SMILES) | Percent Effect [%] |
| --- | --- |
| CC(=O)N1CCN([C@@H]2CC[C@@H](N(C)C(=O)C3CCCCC3)[C@H]2O)CC1 | 97.43 |
| O=C(c1sccc1C1CC1)N1CCN(Cc2cscn2)CC1 | 132.1 |
| CC(=O)N[C@@H]1CN(C(=O)c2cc3sccc3[nH]2)C[C@H]1c1ccc(C)o1 | 26.08 |
| CCn1cc(S(=O)(=O)N2CCN(S(=O)(=O)c3ccc(Br)s3)CC2)cn1 | 99.05 |
| Cc1noc(NCc2cc(F)ccc2F)n1 | 5.671 |
| O=C(N1CCOCC1)N1C(CN2CCOCC2)[C@]2(O)CC[C@H]1CC2 (some centres not stated) | 118.3 |
| CCc1ccc(C(=O)N2C[C@@H]3COC[C@@H](C(=O)NC)[C@@H]3C2)cc1 | -16.14 |
| N#Cc1cn(C2CC2)c(=O)n(Cc2cc(-c3cccs3)on2)c1=O | 15.09 |
| N#Cc1cccc(CN2C[C@@H](NC(=O)C3CC3)[C@H]3OCCC[C@H]32)c1 | 101.9 |
| CC(C)NC(=O)CCNC(=O)CCc1cc(Br)cs1 | -10.2 |
| O=C(NCc1ccnc(-n2cccn2)c1)C1CC(=O)N(CC2CC2)C1 (configuration not stated) | 153.4 |
| NC(=O)c1ccc(N2CCCCC2)c(NC(=O)c2ccc(F)cc2F)c1 | -3.643 |
| CC(C(=O)N1CCC(c2[nH]ncc2-c2ccccc2)CC1)n1cncn1 (configuration not stated) | 96.41 |
| COc1c(CNCc2ccc(CN(C)C)cc2)c(C)nn1C | 4.116 |
| CCC(CNC(=O)c1cc(CC(C)C)nn1C)N(C)CC (configuration not stated) | -16.5 |
| COCCNc1nc(-c2ccc(S(=O)(=O)N3CCCCCC3)cc2)cs1 | -3.577 |
| CCS(=O)(=O)N1CC[C@@H]2[C@H](CC1)N(CC(C)C)CCS2(=O)=O.O=C(O)C(F)(F)F | -5.407 |
| COCCN1C(=O)CC[C@@H]2[C@H]1CCN2C(=O)C1CCOCC1 | 5.34 |
| CC(C)c1nc(C2CCCN(C(=O)c3ccc4[nH]cnc4c3)C2)no1 (configuration not stated) | 1.919 |
| Cc1nn(C)c(C)c1CC(=O)N1CCCC(n2cccn2)C1 (configuration not stated) | -0.59 |
| COc1cccc2c1N(Cc1noc(C(C)(C)C)n1)CCC2 | 5.292 |
| CC(=O)N1CCO[C@@H]2CN(S(=O)(=O)C3CC3)CC[C@@H]2C1 | 114.1 |
| CC(=O)NCCCSC1CCCN(c2ccccc2Cl)C1=O (configuration not stated) | 1.649 |
| C[C@@H]1CN(C(=O)CCN2CCOCC2)CC[C@]1(C)O | -11.44 |
| CCc1n[nH]c(C2CN(C(=O)c3ccnc(C4CC4)n3)CCO2)n1 (configuration not stated) | 101.3 |
| COc1ccccc1C(=O)N1CC2(COC(C)(C)OC2)C1 | -9.843 |

| Structure (SMILES) | Percent Effect [%] |
| --- | --- |
| COc1ccc(F)cc1S(=O)(=O)NCC(c1cccn1C)N(C)C (configuration not stated) | -20.36 |
| O=c1[nH]c(NCc2cccc(OC(F)F)c2)nc2c1CCNC2 | -5.963 |
| COC(=O)c1ccccc1NS(=O)(=O)c1c(C)nn(C)c1C | 21.66 |
| CCOCC1CN(CCc2ccccc2)Cc2c1cnn2C (configuration not stated) | 9.007 |
| CS(=O)(=O)N1CCc2ccc(=O)n(CC3CC3)c2CC1 | -5 |
| CCc1cc(CNC(=O)Nc2cc(F)cc(N3CCCC3)c2)on1 | -27.71 |
| Cc1cccc(NC(=O)c2ccc(-n3cncn3)nn2)n1 | -9.734 |
| CC(C)(C)n1ncc2c(=O)n(CC(=O)NCCc3ccccc3)cnc21 | 21.71 |
| Cc1ccc(C(=O)N2CC(C)(C)[C@@](C)(O)C2)cc1N1CCNC1=O | -5.477 |
| O=S(=O)(C1CC1)N1CCC2(COCc3cnc(N4CCOCC4)nc32)C1 (configuration not stated) | -0.8991 |
| O=C1NCC(c2ccc(Cl)cc2)Cc2[nH]c(CCN3CCOCC3)nc21 (configuration not stated) | 104.7 |
| CC(=O)N1CCCC1c1nccnc1Nc1ncccn1 (configuration not stated) | 114.6 |
| COc1ccc(CNC(=O)CNc2ccccc2OC)cc1 | -12.04 |
| O=C(Cc1ccon1)N(CCC(F)(F)F)C1CCCC1 | -15 |
| Cc1ccc(CC(=O)N2CCCC(c3nc(C)cs3)C2)cn1 (configuration not stated) | -6.398 |
| CCN1CCCC1CN(CCN(C)C)S(=O)(=O)c1ccccc1C#N (configuration not stated) | -13.86 |
| O=C(CC1OCCc2ccsc21)NCC1CC1 (configuration not stated) | -1.416 |
| CCN(CC)C(=O)c1cc(Br)cc(S(=O)(=O)N2CCOCC2)c1F | -12.93 |
| Cc1cc(N2CCC3(CCC(=O)N(CCCO)C3)CC2)nc(N(C)C)n1 | 15.64 |
| CC(C)CCn1cc(C(C(=O)O)N2CCSCC2)cn1 (configuration not stated) | 100.1 |
| Nc1cc(C(=O)N2C[C@H]3CC[C@@H]2CN(Cc2cccnc2)C3)ccn1 | -14.93 |
| Cn1cccc1C(=O)NS(=O)(=O)c1cnn(-c2ccccc2F)c1 | -15.01 |
| CS(=O)(=O)NC[C@]12COC[C@H]1CN(C(=O)c1ccccc1)C2 | 7.31 |
| CCCN(CC1CC1)S(=O)(=O)c1ccc(NC(C)=O)cc1 | 9.5 |
| Cc1nc2c(c(NC(C)C)n1)CCN(Cc1cccnc1)CC2.O=C(O)C(F)(F)F.O=C(O)C(F)(F)F | -13.98 |
| CNS(=O)(=O)Cc1ccc(CNC(=O)Nc2cccnc2)cc1 | -4.432 |
